The text below walks through data of the supplement of paper PMC12494721.

Molecules are shown by their SMILES. Structures can show the parent of a compound that is named as a salt.

This experiment relates to Klebsiella aerogenes DSM 30053. The experiment is described as follows: growth (OD595) fold change vs plate DMSO controls (fold change (ratio)); higher = more growth. As to conditions: incubation time: 27 h, anaerobic, 37 °C. In outline: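 After 27 h at 37 °C under anaerobic conditions, 96-well cultures in mGAM were shaken and read at 595 nm. The readings were blank-subtracted, corrected for compound background using 20 µM compound solutions in water, and converted to OD with a calibration factor of 5. Growth is defined as the fold change over the median of DMSO controls on each plate. Fold changes above 1.5 were set to NA, and each value is the mean of 2 biological replicates.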
As to `CC#C[C@]1(O)CC[C@H]2[C@@H]3CCC4=CC(=O)CCC4=C3[C@@H](c3ccc(N(C)C)cc3)C[C@@]21C` [Mifepristone] (20 µM), the growth worked out at 0.986.
To `C[C@]12CC[C@@H]3c4ccc(O)cc4CC[C@H]3[C@@H]1CCC2=O` [Estrone] (20 µM) belongs 1.03; to `O=C(O)c1cccnc1Nc1cccc(C(F)(F)F)c1` [Niflumic acid] (20 µM), 0.996.
To `OCCN1CCN(CCCN2c3ccccc3C=Cc3ccccc32)CC1` [Opipramol dihydrochloride] (20 µM) belongs 0.983; to `COCC1=C(C(=O)OC(C)OC(=O)OC(C)C)N2C(=O)[C@@H](NC(=O)/C(=N\OC)c3csc(N)n3)[C@H]2SC1` (stereo not given in full) [Cefpodoxime proxetil] (20 µM), 1.04; to `CN(CCOc1ccc(CC2SC(=O)NC2=O)cc1)c1ccccn1` (stereo not given) [Rosiglitazone hydrochloride] (20 µM), 0.983.
In the case of `CC(C(=O)O)c1ccc(-c2ccccc2)c(F)c1` (stereo not given) [Flurbiprofen] (20 µM), the growth was determined as 1.
To `CCCCc1oc2ccc(NS(C)(=O)=O)cc2c1C(=O)c1ccc(OCCCN(CCCC)CCCC)cc1` [Dronedarone hydrochloride] (20 µM) belongs 1.02; to `O=C(COc1ccc(Cl)cc1)N1CCN(Cc2ccc3c(c2)OCO3)CC1` [Fipexide hydrochloride] (20 µM), 0.961.
To `CCCCCCCCCCCCCCCC[N+](C)(C)CCN(Cc1ccc(OC)cc1)c1ncccn1` [Thonzonium bromide] (20 µM) belongs 1.02; to `C#C[C@]1(O)CC[C@H]2[C@@H]3CCc4cc(OC)ccc4[C@H]3CC[C@@]21C` [Mestranol] (20 µM), 1.09; to `OC(CCN1CCCCC1)(c1ccccc1)C1CCCCC1` (stereo not given) [Trihexyphenidyl-D,L hydrochloride] (20 µM), 1.02.
The same measure for `O=C(Cn1cnnn1)N[C@@H]1C(=O)N2C(C(=O)O)=C(CSc3nncs3)CS[C@H]12` [Ceftezole] (20 µM): 1.05; for `CCOc1ccc(NC(N)=O)cc1` [(4-Ethoxyphenyl)urea] (50 µM): 0.994; for `NC(=O)c1ncn([C@@H]2O[C@H](CO)[C@@H](O)[C@H]2O)n1` [Ribavirin] (20 µM): 0.979.
Take `CC1(C)S[C@@H]2[C@H](NC(=O)C(C(=O)O)c3ccccc3)C(=O)N2[C@H]1C(=O)O` (stereo not given in full) [Carbenicillin disodium salt] (20 µM): the growth was found to be 1.05.
To `O=C(c1ccccc1)c1ccc2n1CCC2C(=O)O` (stereo not given) [Ketorolac tromethamine] (20 µM) belongs 0.976; to `CN(C(=O)CN(CCO)CC(=O)N(C)C(C)(C)Cc1ccccc1)C(C)(C)Cc1ccccc1` [Oxethazaine] (20 µM), 1.
The same measure for `CCOC(=O)[C@H](CCc1ccccc1)N[C@@H](C)C(=O)N1Cc2ccccc2C[C@H]1C(=O)O` [Quinapril hydrochloride] (20 µM): 0.996.
Regarding `CC[N+]1(CC)CCC(=C(c2ccccc2)c2ccccc2)C1C` (stereo not given) [Prifinium Bromide] (20 µM), the growth worked out at 1.04.
On to `O=P(O)(O)C(Cl)(Cl)P(=O)(O)O` [Clodronate disodium] (20 µM), for which the growth amounted to 1.02.
To `CCOC(=O)[C@@](C)(N)Cc1ccc(O)c(O)c1` [Methyldopate hydrochloride] (20 µM) belongs 1.03; to `O=C(NCCO[N+](=O)[O-])c1cccnc1` [Nicorandil] (20 µM), 0.928.
The same measure for `CN1CCN(c2c(F)cc3c(=O)c(C(=O)O)cn(CCF)c3c2F)CC1` [Fleroxacin] (20 µM): 0.
The same measure for `Cn1c(=O)c2c(ncn2CC(=O)O)n(C)c1=O` [Acefylline] (20 µM): 1.02; for `CC(=O)[C@H]1CC[C@H]2[C@@H]3C[C@H](C)C4=CC(=O)CC[C@]4(C)[C@H]3[C@@H](O)C[C@]12C` [Medrysone] (20 µM): 1.05; for `C=C1c2c(Cl)ccc(O)c2C(O)=C2C(=O)[C@]3(O)C(O)=C(C(N)=O)C(=O)[C@@H](N(C)C)[C@@H]3[C@@H](O)[C@H]12.O=C(O)c1cc(S(=O)(=O)O)ccc1O` [Meclocycline sulfosalicylate] (20 µM): 0.0719.
With `N[C@@H](CSCCCO)C(=O)O` [Fudosteine] (20 µM), the growth was determined as 1.01.
`CC1=C(C(=O)O)N2C(=O)[C@@H](NC(=O)[C@H](N)C3=CCC=CC3)[C@H]2SC1` [Cephradine monohydrate] (20 µM): the growth stood at 1.02.
To `Nc1ncnc2c1ncn2[C@@H]1O[C@H](CO)[C@@H](O)[C@@H]1O` [Vidarabine] (20 µM) belongs 0.99.
